Assay results published in PubChem BioAssay AID1159580 (chemical genetic matrix, 2015).
About 2,000 (36%) of roughly 5,500 compounds were called active. About 18% were inconclusive and are not listed. No stated cut-off is given here; in the data, active means normalized growth mostly below about 0.91 (no sharp cut-off); inconclusive means no clear call, values can overlap the other calls; inactive means mostly above about 0.92. The list shows a part of the results.

Assay: chemical genetic growth profiling, strain panel (AID 1159580);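 further: tested at 20 µM; growth read once vehicle control cultures reached saturation at 30 °C; 1 = growth at the plate median or of vehicle wells; lower values mean less growth of the strain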
Details: S. cerevisiae deletion strains, growth OD

Measured: normalized growth

COc1cc2c(cc1OC)C1C(=O)c3ccc4c(c3OC1CO2)CCC(C)(C)O4 (stereo not drawn)
inactive: locus YBR021W, strain FUR4, active compounds read low 0.985 | locus YBR229C, strain ROT2, active compounds read low 1 | locus YCL029C, strain bik1, active compounds read low 1.04 | locus YDL035C, strain GPR1, active compounds read low 1.01 | locus YDL074C, strain BRE1, active compounds read low 0.993 | locus YDL101C, strain DUN1, active compounds read low 0.997 | locus YDL185W, strain tfp1, active compounds read low 1.03 | locus YDL192W, strain arf1, active compounds read low 1.01 | locus YDR101C, strain arx1, active compounds read low 0.997 | locus YDR162C, strain NBP2, active compounds read low 1.03 | locus YDR318W, strain mcm21, active compounds read low 1.01 | locus YDR388W, active compounds read low 1 | locus YDR502C, strain sam2, active compounds read low 1.02 | locus YEL061C, strain CIN8, active compounds read low 1 | locus YER110C, active compounds read low 1.02 | locus YER155C, strain BEM2, active compounds read low 0.996 | locus YER167W, strain BCK2, active compounds read low 0.999 | locus YGL078C, strain dbp3, active compounds read low 1.03 | locus YGL086W, strain mad1, active compounds read low 1.02 | locus YGL248W, strain PDE1, active compounds read low 0.99 | locus YGR078C, strain PAC10, active compounds read low 0.996 | locus YGR135W, strain pre9, active compounds read low 1.02 | locus YGR252W, strain gcn5, active compounds read low 0.957 | locus YHR030C, strain SLT2, active compounds read low 1.01 | locus YHR079C, strain IRE1 (second series), active compounds read low 1 | locus YHR094C, strain hxt1, active compounds read low 1.02 | locus YHR129C, strain ARP1, active compounds read low 1.01 | locus YHR200W, strain rpn10, active compounds read low 1 | locus YIL066C, strain RNR3, active compounds read low 1 | locus YIL073C, strain SPO22, active compounds read low 1.02 | locus YIL125W, strain kgd1, active compounds read low 1.02 | locus YIR030C, strain dcg1, active compounds read low 1 | locus YJL095W, strain BCK1, active compounds read low 1.01 | locus YJL134W, strain LCB3, active compounds read low 0.996 | locus YJL168C, strain set2, active compounds read low 1 | locus YJL187C, strain SWE1 (second series), active compounds read low 0.999 | locus YJR043C, strain POL32, active compounds read low 1.01 | locus YKL009W, strain mrt4, active compounds read low 1.03 | locus YKL068W, active compounds read low 1 | locus YKL085W, strain MDH1 (second series), active compounds read low 1.01 | locus YKL085W, strain MDH1, active compounds read low 1.01 | locus YKR001C, strain vps1, active compounds read low 0.994 | locus YLR039C, strain RIC1, active compounds read low 1.01 | locus YLR058C, strain SHM2, active compounds read low 0.999 | locus YLR102C, strain apc9, active compounds read low 1.01 | locus YLR262C, strain YPT6, active compounds read low 1.04 | locus YLR268W, strain sec22, active compounds read low 1.02 | locus YLR330W, strain CHS5, active compounds read low 1.01 | locus YLR342W, strain FKS1 (second series), active compounds read low 1 | locus YLR371W, strain rom2, active compounds read low 1.01 | locus YLR418C, strain cdc73, active compounds read low 1 | locus YML016C, strain PPZ1, active compounds read low 1 | locus YML032C, strain rad52, active compounds read low 1.02 | locus YML124C, strain tub3, active compounds read low 1 | locus YMR078C, strain ctf18, active compounds read low 0.997 | locus YMR223W, strain ubp8, active compounds read low 0.999 | locus YMR263W, strain SAP30, active compounds read low 0.998 | locus YMR307W, strain GAS1, active compounds read low 1 | locus YNL067W, strain RPL9B, active compounds read low 0.993 | locus YNL128W, strain TEP1, active compounds read low 1.03 | locus YNL153C, strain GIM3, active compounds read low 1.02 | locus YNL233W, strain BNI4, active compounds read low 0.982 | locus YNL250W, strain rad50, active compounds read low 1.02 | locus YNL271C, strain bni1, active compounds read low 1.03 | locus YNL298W, strain CLA4, active compounds read low 1.01 | locus YNL307C, strain MCK1, active compounds read low 1 | locus YNL322C, strain KRE1, active compounds read low 1 | locus YNR052C, strain pop2, active compounds read low 1.02 | locus YOL006C, strain TOP1, active compounds read low 0.984 | locus YOL012C, strain htz1 1.01 | locus YOL147C, strain pex11, active compounds read low 1 | locus YOR061W, strain CKA2, active compounds read low 1.01 | locus YOR069W, strain VPS5, active compounds read low 1 | locus YOR136W, strain idh2, active compounds read low 1.02 | locus YOR144C, strain elg1, active compounds read low 1.01 | locus YOR184W, strain ser1, active compounds read low 1.02 | locus YOR316C, strain cot1, active compounds read low 1.01 | locus YPL241C, strain CIN2, active compounds read low 0.993 | locus YPR119W, strain clb2, active compounds read low 1.02 | locus YPR141C, strain kar3, active compounds read low 1.01 | locus YPR163C, strain tif3, active compounds read low 1.01 | locus YPR167C, strain met16, active compounds read low 1 | strain wtn01, active compounds read low 1.02
